Source: PubChem (National Center for Advancing Translational Sciences (NCATS))
HP1b binding inh: inhibitors of HP1-beta chromodomain binding to methylated histone tails. P83916. AlphaScreen HP1-beta / biotin-H3K9me3 peptide binding. Potency, µM (highest dose often 114 µM), for inactives: top-dose activity change, negative = inhibition, hits mostly inhibitors. 390,000 tested, 0.56% active. AID 540317; also: nearly all actives have a fitted effect of over 70% in size
Target sequence (P83916 whole entry, looked up): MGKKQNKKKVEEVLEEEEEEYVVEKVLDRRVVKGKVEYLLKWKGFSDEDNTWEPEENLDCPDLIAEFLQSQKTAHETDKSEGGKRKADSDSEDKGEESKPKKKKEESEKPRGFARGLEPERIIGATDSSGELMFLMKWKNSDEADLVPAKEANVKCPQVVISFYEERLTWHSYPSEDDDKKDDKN
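HP1-beta protein (50 nM final) preincubated 30 min at room temperature with biotinylated H3(1-18)K9me3 peptide (50 nM) in PBS pH 7.4, 0.01% Tween-20, then compound added for 30 min. AlphaScreen streptavidin donor/nickel chelate acceptor beads (10 ug/mL final), 30 min dark, luminescence read.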
BAZ2B block: blocks human BAZ2B | Q9UIF8 | AlphaScreen BAZ2B-H3K14Ac peptide displacement | Potency, µM (titrated, usually from 114 µM), for the others: at the top dose activity change, negative = inhibition, actives largely listed as inhibitors | 360,000 tested, 4.4% active; also: % is scaled to controls: 0 for no effect and ±100 for the full control effect; nearly all actives have a fitted effect of over 60% in size
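Complex of BAZ2B and biotin-H3K14Ac (50 nM apiece) forms over 30 min at RT, then faces library compounds up to 110 uM for another 30 min; AlphaScreen beads added, 20 min dark incubation, luminescence read.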
L3MBTL1 inh: L3MBTL1 (human) inhibition. Potency, µM (titrated, usually from 57.1 µM), without a hit: at the top dose activity, negative = inhibition, usual class: inhibitors. 230,000 tested, 0.66% active. AlphaScreen L3MBTL1–H3K9me1 peptide binding. Q9Y468. AID 485360; also: % is scaled to controls: 0 for no effect and ±100 for the full control effect; nearly all actives have a fitted effect of over 60% in size
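First, the protein-peptide complex forms for 30 min at room temperature (L3MBTL1 50 nM, biotinylated H3K9me1 peptide 75 nM). Next, compounds are pin-transferred and incubated 30 min. Finally, AlphaScreen beads are added and read after 30 min.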
JMJD2A Tudor inh: JMJD2A Tudor domain (human) inhibition; O75164; AlphaScreen JMJD2A-Tudor / H3K4me3 peptide binding; Potency, µM (doses to about 114 µM), for the others: top-dose activity change, negative = inhibition, hits mostly inhibitors; 390,000 tested, 4.4% active; also: % is scaled to controls: 0 for no effect and ±100 for the full control effect; nearly all actives have a fitted effect of over 50% in size
Sfp inh: Sfp phosphopantetheinyl transferase inhibition; Potency, µM, without a hit: largest response in the series, negative = inhibition, usual class: inhibitors; 310,000 tested, 3.5% active; Q9F4F7; AID 1490; Biochemical Sfp PPTase activity, qHTS;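 also: the enzyme is Sfp with the accession as filed and its product quenches rhodamine fluorescence; 0% = enzyme reaction without inhibitor and -100% = no enzyme wells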
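Buffer: 50 mM Hepes-Na pH 7.6, 10 mM MgCl2, 0.01% Nonidet P-40, 0.01% BSA. Enzyme 15 nM, pre-exposed to compound 15 min; substrates then added and fluorescence change tracked over 30 min.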
G9a inh: inhibitors of human histone lysine methyltransferase G9a. G9a H3K9 monomethylation, AlphaScreen, 2 h. Potency, µM (top dose mostly 102 µM), inactives show at the top dose activity, negative = inhibition, actives largely listed as inhibitors. 350,000 tested, 8.8% active; also: % is scaled to controls: 0 for no effect and ±100 for the full control effect; nearly all actives have a fitted effect of over 75% in size
Target sequence (Q96KQ7 913-1193 limits assumed): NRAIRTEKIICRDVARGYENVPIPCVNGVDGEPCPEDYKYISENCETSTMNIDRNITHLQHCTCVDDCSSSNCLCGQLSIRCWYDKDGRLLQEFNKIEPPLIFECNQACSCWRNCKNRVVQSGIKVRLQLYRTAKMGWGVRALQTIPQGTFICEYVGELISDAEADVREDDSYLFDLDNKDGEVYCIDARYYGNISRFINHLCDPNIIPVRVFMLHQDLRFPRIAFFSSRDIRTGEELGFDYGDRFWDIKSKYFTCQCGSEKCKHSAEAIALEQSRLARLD
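Methyltransferase reactions run at room temperature for 2 h (20 nM enzyme, 500 nM biotin-H3K9 peptide, 20 uM SAM) after a 15 min compound preincubation; product detected by AlphaScreen beads and anti-H3K9me1 antibody.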
* hit, by the source's call; ? = inconclusive; . = no result shown; ! = not confirmed by another sample; [ ] = dose if it differs, or a comment. A selection: hits, their analogues and other compounds. The true share with any hit is near 12%. Calls follow the shape of the dose curve; as a rule, active = well fitted curve in the direction sought with a large enough effect; inconclusive = small, poorly fitted or top-dose-only effect, or another doubt; inactive = no such curve, though single readings can be large; an effect the other way counts as inactive or inconclusive. Potency is read from the fitted curve at half-maximal effect.

SMILES	HP1b binding inh	BAZ2B block	L3MBTL1 inh	JMJD2A Tudor inh	Sfp inh	G9a inh
Cc1ccc(-c2ccc(/C=N/n3cnnc3)o2)cc1Cl	15.2%	-10.3%	1.4%[11.4 µM]	?	-1.4%	-3.9%[12.7 µM]
C[C@H](Nc1ccc(C(F)(F)F)cc1[N+](=O)[O-])C(=O)O	0.7%[57 µM]	-15.0%	-5.4%	-18.4%	23.4%	56.2µM*
O=C(/C=C/c1ccccc1Cl)Nc1nc(-c2cccs2)ns1	26.3%	-0.3%	.	-10.6%	.	3.7%[59 µM]
O=C(Cn1nc(C(=O)O)c2ccccc2c1=O)NCC1CCCO1 (configuration not stated)	11.3%	3.0%	0.5%	-4.4%	1.4%	70.8µM*
COC(=O)C(C)Sc1ncnc2c1c(-c1ccccc1)cn2-c1ccc(F)cc1 (configuration not stated)	69.8%	0.6%	.	-7.2%	.	69.5%[59 µM]
Cc1ccc2nc(NC(=O)CSCC(=O)OCC(=O)c3ccc(Br)cc3)sc2c1	40.4%	-6.3%	-4.5%	?	5.6%	44.7µM*
CC(=O)c1ccc(N2CCN(c3ccccc3O)CC2)c([N+](=O)[O-])c1	?	?	.	?	4.4%	44.7µM*
COc1ccc(OC)c(NC(=O)[C@H](CSCc2ccccc2)N2Cc3ccccc3C2=O)c1	27.8%	-34.4%	.	-29.0%	.	-5.5%[59 µM]
CCC(=O)Nc1nnc(-c2ccccn2)o1	5.0%	28.2µM*	-1.4%	5.62µM*	50.1µM*	4.47µM*
Cc1sc2nc(SCC(=O)NCc3ccco3)n(-c3ccccc3)c(=O)c2c1C	18.5%	7.4%	3.6%	-13.5%	8.3%	17.7%
Cc1ccc(CNCc2ccco2)cc1	-4.7%	56.2µM*	-0.2%	28.2µM*	-6.0%	22.4µM*
O=C(O)c1ccc(NC(=S)Nc2ccccc2)cc1	-7.7%	0.4%	7.3%	-8.7%	50.1µM*	?
NCCCCN	.	.	.	.	13.2%	50.1µM*!
O=C(Cc1cccs1)NC1CC(=O)N(c2ccccc2)C1 (configuration not stated)	18.5%	2.3%	.	2.9%	.	-5.8%[59 µM]
CCOc1ccc(NC(=O)CCc2c(C)nc3cc(-c4ccc(Cl)cc4)nn3c2C)cc1	18.6%	-19.5%	.	-12.8%	.	0.708µM*
CCOc1ccc(C2c3[nH]c4ccccc4c3CCN2C(=O)Cc2cccc(OCC)c2OCC)cc1 (configuration not stated)	-19.2%[57 µM]	?	.	?	.	-25.2%[59 µM]
CCc1cccc(OCC(=O)Nc2ccc(S(=O)(=O)N3CCCC3)cc2)c1	37.9%	0.2%	.	-5.3%	12.1%	40.2%
C/C=C/c1ccc(OCCn2cncn2)c(OC)c1	?	50.1µM*	-3.9%	39.8µM*	?	14.1µM*
COc1cccc(NC(=O)c2oc3ccc(S(=O)(=O)N4CCC5(CC4)OCCO5)cc3c2C)c1	17.8%	3.6%	.	-5.8%	.	-18.4%[59 µM]
COc1ccccc1N/N=C/c1ccc2c(c1)OCO2	-23.0%	?	-10.6%	?	-6.2%	7.08µM*
COc1ccc(-c2cc(C(=O)Nc3c(Cl)cc(Cl)cc3Cl)c3ccccc3n2)cc1OC	24.1%	-3.5%	2.3%	-32.7%	?	-5.1%[59 µM]
CCOC(=O)Cc1c(C)[nH]n(-c2ccccc2)c1=O	1.1%	13.9%	?	-22.8%	4.7%	4.7%
CC(c1ncncc1F)[C@](O)(Cn1cncn1)c1ccc(F)cc1F (some centres not stated)	.	.	.	.	13.9%	16.9%[59 µM]
COc1ccc(Cl)cc1NC(=O)CN1c2ccccc2S(=O)(=O)c2ccccc21	23.3%	-18.1%	.	-24.0%	.	-13.6%[59 µM]
Cc1ccc(C(=O)Cn2c(=N)n(CCN3CCOCC3)c3ccccc32)cc1	34.6%	-8.8%	-10.3%	-16.8%	.	4.7%[0.501 µM]
SMILES	HP1b binding inh	BAZ2B block	L3MBTL1 inh	JMJD2A Tudor inh	Sfp inh	G9a inh
COc1ccccc1OCC(=O)NCC1(N(C)C)CCCCC1	38.3%	-3.3%	.	-4.0%	.	-5.2%[59 µM]
COc1ccc(-c2nn3c(-c4ccccc4C)nnc3c3ccccc23)cc1	40.9%	3.4%	.	-15.1%	.	5.6%[59 µM]
CC1(OC(=O)C2CCCC2)C(=O)C=C2C=C(c3ccsc3)N(c3ccc(CO)cc3)C=C2C1=O (configuration not stated)	.	.	.	.	5.7%	.
CCOC(=O)c1c(C)oc2nc(C)nc(NCc3cccc(Cl)c3)c12	56.9%	-7.2%[57.1 µM]	.	44.7%	.	-0.4%[59 µM]
O=C(NNc1ccccc1)C(=O)NNS(=O)(=O)c1ccc(CCCl)cc1	50.5%	?	-1.2%	-18.9%	31.2%	44.7µM*
c1coc(Cn2c(SCc3nc4ccccc4[nH]3)nnc2-c2cccs2)c1	20.8%	-4.7%	-5.9%	-33.3%	14.4%	50.1µM*
Cc1ccc(-n2nc(CO)c(C(=O)NCCCCc3ccccc3)n2)cc1	49.9%	-1.0%	.	-14.2%	.	5.0%[59 µM]
O=[N+]([O-])c1ccc(Cl)c(S(=O)(=O)Nc2ccc(S(=O)(=O)N3CCOCC3)cc2)c1	28.4%	-2.0%	.	-1.8%	7.5%	44.7µM*
CCc1c(C)[nH]n(-c2ccc(Oc3ccccc3)c(S(=O)(=O)O)c2)c1=O	4.1%	.	?	56.2µM*	-6.2%	?
Cc1ccc(OCCSc2ncnc3nc[nH]c23)cc1	36.3%	-7.4%	.	-6.5%	-9.9%	39.8µM*
COC(=O)c1cc(NC(=O)c2ccc3c(c2)N(Cc2cccc(Cl)c2)C(=O)c2ccccc2S3=O)cc(C(=O)OC)c1 (configuration not stated)	14.0%	0.3%	.	3.8%	.	6.2%[59 µM]
COCCCN1C(=O)C(=O)/C(=C(/O)c2ccccc2)C1c1ccc(N(C)C)cc1 (configuration not stated)	7.2%	?	7.2%	?	-3.1%	44.7µM*
CCOC(=O)CSc1ccc2nnc(-c3ccncc3)n2n1	88.8%	1.8%	4.8%	-8.3%	8.9%	?
FC(F)(F)c1cccc(NC(=S)NNC(=S)NCc2ccccc2)c1	-18.3%	-9.6%	-1.3%	?	44.7µM*	?
CCc1noc(C)c1C(=O)N1CCN(S(=O)(=O)c2ccc(C(C)=O)cc2)CC1	12.2%	11.2%	1.8%	-10.3%	.	39.8µM*
Nc1ccc2[nH]c(=S)[nH]c2c1	3.7%[57 µM]	.	.	-4.8%	.	.
